Source: PubChem
HepG2 tox – HepG2 cytotoxicity, counter-screen for TGF-b inhibitors; HepG2 CAGA-GFP viability, ATP luminescence, 18 h; Potency, µM (series often up to 46.1 µM), for inactives: at the top dose activity change, negative = cytotoxicity, usual class: cytotoxic; 410,000 compounds, 0.76% hits
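HepG2 CAGA-GFP cells (1000/well, DMEM with 1% FBS) received compound, then TGF-beta at 500 pg/mL final, and were incubated 18 hours at 37 degrees C. Viability was read by CellTiter-Glo luminescence. Media-only wells were set as complete cell-killing and DMSO as no toxicity.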
TGFb SMAD3 inh – TGF-b pathway inhibition; HepG2 CAGA-GFP TGF-b/SMAD3 reporter, GFP fluorescence, 18 h; TGF-beta stimulated, 500 pg/mL final; Potency, µM (titrated, usually from 46.1 µM), inactives show top-dose activity, negative = inhibition, most hits filed as inhibitors; 410,000 compounds, 1.2% hits; AID 588855; also: % is scaled to controls: 0 for no effect and ±100 for the full control effect; nearly all actives have a fitted effect of over 65% in size
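Per well, imaged GFP fluorescence of HEPG2 CAGA-GFP cells gives the signal; cells get compound, then TGF-beta (500 pg/mL final), 18 h at 37 degrees C; %Activity versus -TGF-beta and +DMSO controls.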
ATXN2 expr inh – reduces ATXN2 reporter expression in HEK-293 cells | Potency, µM (series often up to 57 µM), for inactives: at the top dose activity change, negative = inhibition, actives largely listed as inhibitors | 360,000 compounds, 0.72% hits | HEK-293 ATXN2-luciferase reporter, luminescence, 24 h; also: % is scaled to controls: 0 for no effect and ±100 for the full control effect; nearly all actives have a fitted effect of over 55% in size
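qHTS (up to 57 uM final) was run with 24 h compound exposure of reporter cells at 37 °C. Each well was multiplexed: SteadyGlo luminescence measured ATXN2-luciferase expression after a fluorogenic Gly-Phe-AFC viability readout (25 uM final).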
DT40 TDP1 no CPT – qHTS for Inhibitors of human tyrosyl-DNA phosphodiesterase 1 (TDP1): qHTS in cells in absence of CPT. DT40 Tdp1-/- hTDP1 cells, no CPT, ATP luminescence, 48 h. Potency, µM (top dose mostly 46.2 µM), for the others: top-dose activity change, negative = growth inhibition, most hits filed as inhibitors. 420,000 compounds, 15% hits. AID 686978, 2013; also: % is scaled to controls: 0 for no effect and ±100 for the full control effect; nearly all actives have a fitted effect of over 55% in size
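Chicken DT40 Tdp1-/- cells complemented with human TDP1, screened without camptothecin (DMSO vehicle only), 400 cells/well. Compounds pin-transferred, cells incubated at 37 °C for at least 48 hr. Growth read as ATP-dependent luminescence (CellTiter-Glo, 30 min at RT).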
ATXN viability – cell viability loss in ATXN counter-screen; 400,000 compounds, 0.49% hits; Potency, µM (titrated, usually from 56.7 µM), hits mostly cytotoxic; S2 cells (HEK-293 line with an ATXN2-luciferase reporter) viability, CellTiter-Fluor protease fluorescence, 24 h; also: nearly all actives have a fitted effect of over 40% in size
DT40 TDP1 CPT – growth inhibition of DT40 Tdp1-/-;hTDP1 cells with camptothecin (screen for TDP1 inhibitors) | 420,000 compounds, 12% hits | chicken DT40 Tdp1-/-;hTDP1 cells + 20 nM CPT, ATP luminescence, 48 h | Potency, µM (top dose mostly 46.2 µM), for the others: at the highest dose activity change, negative = growth inhibition, most hits filed as inhibitors; also: % is scaled to controls: 0 for no effect and ±100 for the full control effect; nearly all actives have a fitted effect of over 55% in size
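Chicken DT40 Tdp1-/- cells stably complemented with human TDP1 were seeded at 400 cells/well in medium containing 20 nM camptothecin, exposed to pin-transferred compounds, and grown at 37 °C for at least 48 hr. Viability was read as ATP luminescence.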
* hit, by the source's call. Only some compounds are listed: those with a hit (about 17% of all), similar ones and a draw of the others. Calls follow the shape of the dose curve; as a rule, active = well fitted curve in the direction sought with a large enough effect; inconclusive = small, poorly fitted or top-dose-only effect, or another doubt; inactive = no such curve, though single readings can be large; an effect the other way counts as inactive or inconclusive. Potency is read from the fitted curve at half-maximal effect.

How did CCOC(=O)C1(Cc2cccc(OC)c2)CCN(Cc2ccc(OC)c(O)c2)CC1 do in these assays?
HepG2 tox: -32.0%; TGFb SMAD3 inh: 4.8%; ATXN2 expr inh: -19.9%; DT40 TDP1 no CPT: inconclusive; ATXN viability: inconclusive; DT40 TDP1 CPT: inconclusive

What do the screens show for `COc1cccc(C=Nc2cc(C(C)C)c(O)cc2C)c1O`?
HepG2 tox: -8.1%; TGFb SMAD3 inh: -28.2%; ATXN2 expr inh: -27.2%; DT40 TDP1 no CPT: 3.26µM*; ATXN viability: inactive; DT40 TDP1 CPT: 4.11µM*

How did Cc1cc(C)nc(SCC(=O)Nc2ccc(S(=O)(=O)NC(C)(C)C)cc2)n1 do in these assays?
HepG2 tox: -1.6%; TGFb SMAD3 inh: 7.7%; ATXN2 expr inh: -11.5%; DT40 TDP1 no CPT: 14.6µM*; ATXN viability: inactive; DT40 TDP1 CPT: 16.4µM*

What do the screens show for `CCOC(=O)c1sc(NC(=S)NC(=O)C2CCCC2)cc1C`?
HepG2 tox: -2.5%; TGFb SMAD3 inh: 14.2%; ATXN2 expr inh: -3.1%; DT40 TDP1 no CPT: 16.4µM*; ATXN viability: inactive; DT40 TDP1 CPT: inconclusive

How did O=C(Nc1ccccc1)N(CCCN1CCOCC1)Cc1cc2cc3c(cc2[nH]c1=O)OCCO3 do in these assays?
HepG2 tox: -24.6%; TGFb SMAD3 inh: 6.3%; ATXN2 expr inh: -5.4%; DT40 TDP1 no CPT: 10.3µM*; ATXN viability: inactive; DT40 TDP1 CPT: inconclusive

Results for COc1cccc(/C=N/Nc2ncnc(N)c2[N+](=O)[O-])c1OC ?
HepG2 tox: -12.5%; TGFb SMAD3 inh: 4.3%; ATXN2 expr inh: 8.91µM*; DT40 TDP1 no CPT: -17.3%; ATXN viability: inactive; DT40 TDP1 CPT: -15.5%

Results for Cc1cc(NC(=O)CSc2nc(-c3ccccc3)nc3c2c(=O)n(C)c(=O)n3C)no1 ?
HepG2 tox: -2.4%; TGFb SMAD3 inh: 0.1%; ATXN2 expr inh: 5.8%; DT40 TDP1 no CPT: 1.3%; ATXN viability: inactive; DT40 TDP1 CPT: 5.1%

Results for CC1(C(=O)NS(=O)(=O)c2cccc(OC(F)F)c2)CCN1C(=O)C1CCCCC1 (stereo not given) ?
HepG2 tox: 1.7%; TGFb SMAD3 inh: -0.7%; ATXN2 expr inh: -3.0%; DT40 TDP1 no CPT: 4.4%; ATXN viability: inactive; DT40 TDP1 CPT: -5.5%

Results for CCNC(=O)/C(C#N)=C/c1c(N2CCN(c3ccc(OC)cc3)CC2)nc2c(C)cccn2c1=O ?
HepG2 tox: -30.1%; TGFb SMAD3 inh: -23.0%; ATXN2 expr inh: -23.9%; DT40 TDP1 no CPT: 20.6µM*; ATXN viability: inconclusive; DT40 TDP1 CPT: inconclusive

What do the screens show for `CC(=O)c1c(O)c(C)c(O)c2c1OC1=Cc3c(c(C)nn3C)C(=O)C12C` (stereo not given)?
HepG2 tox: -1.4%; TGFb SMAD3 inh: 2.8%; DT40 TDP1 no CPT: 29.1µM*; ATXN viability: inactive; DT40 TDP1 CPT: 16.4µM*

How did COc1ccc(C(C)=O)cc1CSc1nc2ccccc2c(=O)n1-c1ccccc1C do in these assays?
HepG2 tox: 9.0%; TGFb SMAD3 inh: 1.3%; ATXN2 expr inh: -12.4%; DT40 TDP1 no CPT: 20.6µM*; ATXN viability: inconclusive; DT40 TDP1 CPT: 18.4µM*

Results for CC(C)C[C@H]1CN=C(Nc2ccccc2)N1CCC1CCCCC1 ?
HepG2 tox: -32.6%; TGFb SMAD3 inh: inconclusive; ATXN2 expr inh: -32.0%; DT40 TDP1 no CPT: 16.4µM*; ATXN viability: inconclusive; DT40 TDP1 CPT: inconclusive

What do the screens show for `COc1ccc(C(=O)/C=C/c2ccsc2)cc1CSCC(=O)O`?
HepG2 tox: -23.1%; TGFb SMAD3 inh: 0.5%; ATXN2 expr inh: -1.5%; DT40 TDP1 no CPT: 11.6µM*; ATXN viability: inactive; DT40 TDP1 CPT: 9.2µM*

How did CCN1CCc2c(C#N)c(NCc3ccccc3)nc(N(CC)CC)c2C1 do in these assays?
HepG2 tox: -51.4%; TGFb SMAD3 inh: 12.8%; ATXN2 expr inh: -16.0%; DT40 TDP1 no CPT: 18.4µM*; ATXN viability: inactive; DT40 TDP1 CPT: inconclusive

What do the screens show for `O=C(CC1OC(=O)c2ccccc21)Nc1cc(S(=O)(=O)N2CCOCC2)ccc1OCC(F)(F)F` (stereo not given)?
HepG2 tox: -1.6%; TGFb SMAD3 inh: 27.5%; ATXN2 expr inh: -9.0%; DT40 TDP1 no CPT: -11.8%; ATXN viability: inactive; DT40 TDP1 CPT: inconclusive

Results for Cc1cc2oc(C(=O)Nc3sc4c(c3C(=O)NCC3CCCO3)CCC4)cc(=O)c2cc1C (stereo not given) ?
HepG2 tox: 5.6%; TGFb SMAD3 inh: 32.2%; ATXN2 expr inh: 4.8%; DT40 TDP1 no CPT: -20.4%; ATXN viability: inactive; DT40 TDP1 CPT: 9.1%

Results for CC[C@@H]1CC=C[C@H]2[C@H]1C(=O)N(Cc1ccccc1)[C@H]2c1ccc(C(F)(F)F)cc1 ?
HepG2 tox: -30.4%; TGFb SMAD3 inh: inconclusive; ATXN2 expr inh: -24.4%; DT40 TDP1 no CPT: inconclusive; ATXN viability: inconclusive; DT40 TDP1 CPT: 14.6µM*

How did O=C(c1ccc(F)cc1)c1c[nH]c(C(=O)NCc2ccco2)c1 do in these assays?
HepG2 tox: -16.5%; TGFb SMAD3 inh: 3.3%; ATXN2 expr inh: -18.0%; DT40 TDP1 no CPT: 11.6µM*; ATXN viability: inactive; DT40 TDP1 CPT: inconclusive

Results for COC(=O)c1ccc(SCC(=O)N2CCC(C)CC2)c([N+](=O)[O-])c1 ?
HepG2 tox: -0.1%; TGFb SMAD3 inh: -1.4%; ATXN2 expr inh: 6.2%; DT40 TDP1 no CPT: inconclusive; ATXN viability: inactive; DT40 TDP1 CPT: -27.9%

What do the screens show for `COc1ccc(Nc2nc(N)nc(CSC(=S)N3CCOCC3)n2)cc1`?
HepG2 tox: -21.6%; TGFb SMAD3 inh: -1.1%; DT40 TDP1 no CPT: inconclusive; ATXN viability: inactive; DT40 TDP1 CPT: inconclusive

Results for Cc1ccc2c(c1)C(=O)N1[C@H]3c4ccccc4OC[C@@H]3[C@H](c3ccccc3)[C@]1(C)C(=O)N2 ?
HepG2 tox: -3.0%; TGFb SMAD3 inh: 1.3%; ATXN2 expr inh: 14.0%; DT40 TDP1 no CPT: inconclusive; ATXN viability: inactive; DT40 TDP1 CPT: inconclusive

What do the screens show for `COc1ccc(/C=C/C(=O)N(C)CC(=O)Nc2cccc(F)c2)cc1S(=O)(=O)N1CCCCC1`?
HepG2 tox: 4.6%; TGFb SMAD3 inh: 1.9%; ATXN2 expr inh: -18.9%; DT40 TDP1 no CPT: 16.4µM*; ATXN viability: inconclusive; DT40 TDP1 CPT: 18.4µM*

What do the screens show for `COc1ccc(/C=N/N(CCC(=O)NC(C)(C)C)C2=NS(=O)(=O)c3ccccc32)cc1`?
HepG2 tox: 4.7%; TGFb SMAD3 inh: 12.1%; ATXN2 expr inh: -0.7%; DT40 TDP1 no CPT: 20.6µM*; ATXN viability: inactive; DT40 TDP1 CPT: 20.6µM*

What do the screens show for `CCCN(CC(=O)Nc1ccccc1OC)C(=O)CSC(=S)N1CCCC1`?
HepG2 tox: -13.4%; TGFb SMAD3 inh: -9.8%; ATXN2 expr inh: 10.9%; DT40 TDP1 no CPT: -2.6%; ATXN viability: inactive; DT40 TDP1 CPT: inconclusive

What do the screens show for `CCOC(=O)c1cnc(-n2nc(C)cc2C)nc1NCc1ccc2c(c1)OCO2`?
HepG2 tox: -67.0%; TGFb SMAD3 inh: -19.0%; ATXN2 expr inh: -25.3%; DT40 TDP1 no CPT: inconclusive; ATXN viability: inconclusive; DT40 TDP1 CPT: inconclusive
